# Records with an inconclusive call do not appear. A number with no mark means an inactive call. The source made the active and inactive calls. Calls come from the whole dose curve; as a rule, active = well fitted cell-killing curve with a large enough effect; inconclusive = small, poorly fitted or top-dose-only effect; inactive = flat fitted curve, though single readings scatter.
# Experiments:
# [1] = Cellular viability qHTS for adrenocortical cancer (ACC) cell line SW-13 (AID 1963989); conditions: SW-13 ACC cells viability, CellTiter-Glo, 48 h; activity (max response): active compounds read low; note: nearly all actives have a fitted effect of over 65% in size;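 for activity (max response): cells grown in serum-free medium with ITS supplement; % is set by controls: 0 for no effect and ±100 for the full control effect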
# Method in brief: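 SW-13 cells in ITS-supplemented serum-free DMEM were plated overnight, then exposed for 48 h at 37C to compound titrations (up to 46 uM final). Viability was read by CellTiter-Glo luminescence; four-parameter logistic fits gave IC50 and efficacy.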
# [2] = Cellular viability qHTS for adrenocortical cancer (ACC) cell line NCI-H295R (AID 1963990); conditions: CellTiter-Glo ATP luminescence, 48 h; series mostly up to 46.1 µM; note: nearly all actives have a fitted effect of over 60% in size;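 for activity change, negative = viability loss: 0% = DMSO only wells and -100% = full killing with cytotoxic reference compound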
# Method in brief: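 Luminescent ATP read-out (CellTiter-Glo, 20 min RT) after 48 h drug exposure of NCI-H295R cells; a titration up to 46 uM final. Data normalized to doxorubicin (100% inhibition) and DMSO (0%); 4-parameter fit gives IC50, max response.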
# Potency is the fitted concentration of half-maximal effect.
smiles,measurement,setting,value
C[C@H](NC(=O)[C@H]1NCC[C@@H]1O)c1ccc(-c2noc(CCC3CCCC3)n2)cc1,activity (max response),[1],-20.3%
Cc1ccc(CCn2c3c(c4cc(Cl)ccc42)CN(C)CC3)cn1,activity (max response),[1],-12.3%
OC(C#CCN1CCCC1)(c1ccccc1)c1ccccc1,activity (max response),[1],-0.545%
same,Potency,[2],inactive
CCOC(=O)C(=O)CCc1ccccc1,activity (max response),[1],6.65%
Oc1cccc(O)c1,activity (max response),[1],6.94%
same,Potency,[2],inactive
CCc1cc2c(c(OCC(F)(F)F)c(C(=O)NC3CCN(C(=O)CO)CC3)n2C)c(=O)n1CC(=O)c1ccccc1,activity (max response),[1],-16.3%
same,Potency,[2],inactive
CC(O)Cn1cnc2c1c(=O)n(C)c(=O)n2C (centres undefined),activity (max response),[1],-7.87%
same,Potency,[2],inactive
COCCNc1cc(NC(=O)N2CCCc3cc(CN4CCN(C)CC4=O)c(C=O)nc32)ncc1C#N,activity (max response),[1],-2.64%
same,"activity change, negative = viability loss",[2],-1.4% [at 9.17 µM]
O=C(CN1CCN(Cc2ccc3c(c2)OCO3)CC1)N1c2ccccc2Sc2ccccc21,activity (max response),[1],-10.1%
same,Potency,[2],inactive
c1ccc(CCNc2nc(-c3ccccc3)cs2)cc1,activity (max response),[1],-5.01%
same,Potency,[2],inactive
CCOC(=O)OC(C)OC(=O)[C@@H]1N2C(=O)[C@@H](NC(=O)[C@H](N)c3ccccc3)[C@H]2SC1(C)C (some centres undefined),activity (max response),[1],4.54%
same,Potency,[2],inactive
CC1Oc2cc(cnc2N)-c2c(nn(C)c2C#N)CN(C)C(=O)c2ccc(F)cc21 (centres undefined),activity (max response),[1],-20%
same,Potency,[2],20 µM (active)
CC1(N)CCN(c2cnc(-c3cccc(Cl)c3Cl)c(N)n2)CC1,activity (max response),[1],-1.73%
same,Potency,[2],inactive
Cc1ccc(-c2ccc(C)cn2)nc1,activity (max response),[1],-26.3%
same,Potency,[2],inactive
CCN(CC)c1ccc(C(=C2C=CC(=[N+](CC)CC)C=C2)c2cc(S(=O)(=O)O)ccc2S(=O)(=O)[O-])cc1,Potency,[1],8.2 µM (active)
same,Potency,[2],7.31 µM (active)
CC(=O)OCC(=O)[C@@]1(O)CC[C@H]2[C@@H]3CCC4=CC(=O)C=C[C@]4(C)[C@@]3(F)[C@@H](O)C[C@@]21C,activity (max response),[1],2.62%
same,Potency,[2],inactive

# From PubChem BioAssay (NCATS)
